Laboratory results as given in ChEMBL document CHEMBL3988442, “University of Dundee, Small-Polar-MMV Screening Library” (2021).
For some of these results: Entries with a potency or affinity are not part of this list.

Assays:
Design in all cases: scale not given: direction of the effect not stated beside the values
[1] = target: Protein translocase subunit SecA (Escherichia coli (strain K12)) (UniProt P10408); experiment: Assay to Identify E. coli SecA ATPase Inhibitors; assay type: functional; conditions: 30 µM
[2] = target: T1, Ubiquitin-activating enzyme e1, putative (Leishmania donovani (strain BPK282A1)) (UniProt E9BSI1); experiment: Leishmania donovani Ubiquitin Activating Enzyme (LdE1); assay type: functional; conditions: 30 µM
T1 sequence (whole entry): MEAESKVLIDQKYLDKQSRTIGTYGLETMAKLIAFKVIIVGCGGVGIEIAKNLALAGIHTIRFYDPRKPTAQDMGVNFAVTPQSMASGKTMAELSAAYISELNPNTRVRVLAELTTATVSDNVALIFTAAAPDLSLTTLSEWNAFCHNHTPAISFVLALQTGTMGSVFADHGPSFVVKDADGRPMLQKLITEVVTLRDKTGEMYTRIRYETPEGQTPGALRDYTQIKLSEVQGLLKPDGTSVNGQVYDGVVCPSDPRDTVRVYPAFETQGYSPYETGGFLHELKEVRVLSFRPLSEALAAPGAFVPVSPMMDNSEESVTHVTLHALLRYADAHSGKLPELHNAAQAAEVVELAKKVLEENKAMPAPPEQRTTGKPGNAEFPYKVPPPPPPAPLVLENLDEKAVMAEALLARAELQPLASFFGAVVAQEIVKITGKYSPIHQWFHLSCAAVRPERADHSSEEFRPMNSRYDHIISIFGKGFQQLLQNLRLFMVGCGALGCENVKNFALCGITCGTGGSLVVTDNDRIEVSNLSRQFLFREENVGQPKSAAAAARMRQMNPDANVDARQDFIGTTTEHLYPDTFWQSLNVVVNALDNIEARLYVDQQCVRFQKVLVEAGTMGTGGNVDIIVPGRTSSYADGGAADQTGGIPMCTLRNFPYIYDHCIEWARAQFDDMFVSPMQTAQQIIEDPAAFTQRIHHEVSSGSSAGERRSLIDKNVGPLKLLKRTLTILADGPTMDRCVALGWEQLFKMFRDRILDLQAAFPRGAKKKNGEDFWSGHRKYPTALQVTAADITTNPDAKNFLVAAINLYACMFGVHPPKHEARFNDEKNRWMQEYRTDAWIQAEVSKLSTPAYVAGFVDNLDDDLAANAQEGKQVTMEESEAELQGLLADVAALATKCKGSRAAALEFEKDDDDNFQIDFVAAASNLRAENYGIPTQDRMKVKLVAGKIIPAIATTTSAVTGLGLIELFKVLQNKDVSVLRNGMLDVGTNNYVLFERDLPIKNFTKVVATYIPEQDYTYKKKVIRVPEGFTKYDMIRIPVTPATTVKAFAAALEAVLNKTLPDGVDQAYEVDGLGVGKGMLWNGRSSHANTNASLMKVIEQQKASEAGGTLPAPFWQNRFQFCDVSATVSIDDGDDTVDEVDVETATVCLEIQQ

[3] = target: AMP-activated protein kinase, AMPK (Homo sapiens) (UniProt P54646+O43741+P54619+Q9UGJ0+Q9Y478+Q13131+Q9UGI9); experiment: AMP-dependent Kinase enzyme assay. An in vitro enzyme assay that detects ADP turnover that is directly proportional to AMPK activity. This uses naive AMPK that is activated during the assay with MK-8722; assay type: functional; conditions: 30 µM
[4] = target: Sialic acid-binding Ig-like lectin 9 (Homo sapiens) (UniProt Q9Y336); experiment: Hs-Siglec9 ALPHAscreen SOP 20170721; conditions: 10 µM
[5] = test system: Trypanosoma cruzi; experiment: Trypanosoma cruzi phosphomannomutase and mannose-1-phosphate guanylyltransferase assay; assay type: functional; conditions: 10 µM
[6] = target: T2, Arginase-2, mitochondrial (Homo sapiens) (UniProt P78540); experiment: in vitro enzyme assay to detect the production of urea directly proportional to the activity of Arginase II; assay type: functional; conditions: 33.3 µM; note: in the data most compounds retested in dose-response had high values
T2 sequence (whole entry): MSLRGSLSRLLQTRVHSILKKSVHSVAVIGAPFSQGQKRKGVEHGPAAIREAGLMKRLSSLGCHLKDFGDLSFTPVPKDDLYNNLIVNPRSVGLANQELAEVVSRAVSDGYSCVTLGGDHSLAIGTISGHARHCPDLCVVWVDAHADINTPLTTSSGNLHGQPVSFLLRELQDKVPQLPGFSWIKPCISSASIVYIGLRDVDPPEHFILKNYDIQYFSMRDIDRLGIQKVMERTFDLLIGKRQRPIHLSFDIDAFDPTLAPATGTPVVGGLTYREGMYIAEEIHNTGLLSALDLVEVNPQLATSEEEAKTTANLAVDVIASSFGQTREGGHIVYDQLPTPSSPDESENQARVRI

[7] = target: T3, Proteasome subunit beta (Trypanosoma cruzi) (UniProt O96673); experiment: Trypanosoma cruzi proteasome chymotrypsin-like activity (TcProtChymo) assay.; note: in the data most compounds retested in dose-response had high values; assay type: functional; conditions: 9.37 µM
T3 sequence (whole entry): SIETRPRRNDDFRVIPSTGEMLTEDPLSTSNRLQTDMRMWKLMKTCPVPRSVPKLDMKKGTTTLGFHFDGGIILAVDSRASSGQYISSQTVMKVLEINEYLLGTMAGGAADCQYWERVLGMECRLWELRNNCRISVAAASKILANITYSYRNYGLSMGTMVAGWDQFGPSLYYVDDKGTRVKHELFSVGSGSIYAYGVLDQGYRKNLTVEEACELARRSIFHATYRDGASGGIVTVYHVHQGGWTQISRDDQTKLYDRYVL

[8] = species: Homo sapiens; experiment: To identify inhibition of the IFN signalling (Jak-Stat) pathway via expression of an eGFP reporter gene under the control of an IFN-stimulated response element (ISRE) containing MxA promoter.; assay type: functional; conditions: 30 µM
[9] = target: T4, Tyrosyl-tRNA synthetase, putative (Trypanosoma cruzi (strain CL Brener)) (UniProt Q4DSP6); experiment: Trypanosoma cruzi tyrosyl tRNA synthetase (TcYRS) _High Tyrosine SOP; assay type: functional; conditions: 30 µM; note: in the data most compounds retested in dose-response had high values
T4 sequence (whole entry): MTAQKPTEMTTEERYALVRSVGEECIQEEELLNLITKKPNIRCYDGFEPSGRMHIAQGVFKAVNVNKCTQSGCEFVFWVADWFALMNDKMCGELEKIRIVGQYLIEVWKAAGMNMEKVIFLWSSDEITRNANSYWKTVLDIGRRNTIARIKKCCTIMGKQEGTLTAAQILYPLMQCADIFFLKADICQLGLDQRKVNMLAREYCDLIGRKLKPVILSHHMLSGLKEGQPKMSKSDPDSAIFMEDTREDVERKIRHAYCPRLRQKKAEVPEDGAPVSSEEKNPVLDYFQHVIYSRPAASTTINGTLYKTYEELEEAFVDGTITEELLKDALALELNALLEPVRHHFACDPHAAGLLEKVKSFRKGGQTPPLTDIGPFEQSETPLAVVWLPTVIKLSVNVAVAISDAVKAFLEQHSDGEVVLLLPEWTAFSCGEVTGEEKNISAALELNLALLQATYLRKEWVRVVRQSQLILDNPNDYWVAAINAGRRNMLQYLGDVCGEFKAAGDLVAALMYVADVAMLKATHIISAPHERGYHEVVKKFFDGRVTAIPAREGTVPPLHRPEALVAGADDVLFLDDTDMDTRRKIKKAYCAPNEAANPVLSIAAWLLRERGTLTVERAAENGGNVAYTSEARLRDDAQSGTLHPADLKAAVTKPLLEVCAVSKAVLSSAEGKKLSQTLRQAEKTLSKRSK

[10] = target: T4, Tyrosyl-tRNA synthetase, putative (Trypanosoma cruzi (strain CL Brener)); experiment: Trypanosoma cruzi tyrosyl tRNA synthetase (TcYRS) SOP; assay type: functional; conditions: 30 µM
[11] = target: Chromo domain-containing protein 1 (Saccharomyces cerevisiae (strain ATCC 204508 / S288c) (Baker's yeast)) (UniProt P32657); experiment: ScCHD-1 Enzyme Inhibition Assay; assay type: functional; conditions: 30 µM; note: in the data most compounds retested in dose-response had high values
Chain of Chromo domain-containing protein 1 (Saccharomyces cerevisiae (strain ATCC 204508 / S288c) (Baker's yeast)) (P32657 whole entry, the tested form may be a part): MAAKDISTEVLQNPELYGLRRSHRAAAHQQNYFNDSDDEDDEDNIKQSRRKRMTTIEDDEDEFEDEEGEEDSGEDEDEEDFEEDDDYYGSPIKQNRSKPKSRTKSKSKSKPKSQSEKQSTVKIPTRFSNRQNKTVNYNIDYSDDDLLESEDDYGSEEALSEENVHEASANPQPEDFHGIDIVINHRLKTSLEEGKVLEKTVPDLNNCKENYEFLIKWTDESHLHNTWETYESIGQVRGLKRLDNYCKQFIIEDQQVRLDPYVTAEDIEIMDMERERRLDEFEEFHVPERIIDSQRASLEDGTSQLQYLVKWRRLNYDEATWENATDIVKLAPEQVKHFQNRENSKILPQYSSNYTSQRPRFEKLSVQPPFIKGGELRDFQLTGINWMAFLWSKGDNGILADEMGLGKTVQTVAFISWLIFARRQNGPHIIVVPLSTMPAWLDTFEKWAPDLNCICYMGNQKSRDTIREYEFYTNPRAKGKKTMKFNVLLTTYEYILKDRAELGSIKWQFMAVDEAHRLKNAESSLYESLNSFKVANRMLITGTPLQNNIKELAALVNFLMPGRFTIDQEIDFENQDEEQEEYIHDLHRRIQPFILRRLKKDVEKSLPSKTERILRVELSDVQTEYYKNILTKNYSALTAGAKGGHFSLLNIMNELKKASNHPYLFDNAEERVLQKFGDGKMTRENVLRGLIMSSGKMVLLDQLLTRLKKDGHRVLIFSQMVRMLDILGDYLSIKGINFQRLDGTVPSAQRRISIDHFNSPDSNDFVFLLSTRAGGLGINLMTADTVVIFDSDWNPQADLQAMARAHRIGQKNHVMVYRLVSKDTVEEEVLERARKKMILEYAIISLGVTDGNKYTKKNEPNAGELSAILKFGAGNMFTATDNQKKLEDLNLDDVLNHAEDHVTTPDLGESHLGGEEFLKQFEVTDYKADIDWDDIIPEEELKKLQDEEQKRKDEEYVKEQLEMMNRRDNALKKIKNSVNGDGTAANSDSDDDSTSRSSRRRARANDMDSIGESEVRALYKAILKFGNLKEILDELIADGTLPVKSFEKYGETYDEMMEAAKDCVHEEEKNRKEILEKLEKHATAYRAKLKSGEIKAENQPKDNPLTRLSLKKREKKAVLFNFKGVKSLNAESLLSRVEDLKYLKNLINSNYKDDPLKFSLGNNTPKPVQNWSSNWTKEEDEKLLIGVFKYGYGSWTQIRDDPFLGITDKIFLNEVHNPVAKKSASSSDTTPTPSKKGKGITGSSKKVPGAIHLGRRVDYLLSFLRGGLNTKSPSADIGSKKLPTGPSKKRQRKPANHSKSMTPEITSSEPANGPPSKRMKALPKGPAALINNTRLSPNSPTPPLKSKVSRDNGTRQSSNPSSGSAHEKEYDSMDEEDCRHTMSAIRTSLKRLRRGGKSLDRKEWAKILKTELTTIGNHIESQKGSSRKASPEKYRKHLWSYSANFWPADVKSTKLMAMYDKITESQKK

Chain of Protein translocase subunit SecA (Escherichia coli (strain K12)) (P10408 whole entry): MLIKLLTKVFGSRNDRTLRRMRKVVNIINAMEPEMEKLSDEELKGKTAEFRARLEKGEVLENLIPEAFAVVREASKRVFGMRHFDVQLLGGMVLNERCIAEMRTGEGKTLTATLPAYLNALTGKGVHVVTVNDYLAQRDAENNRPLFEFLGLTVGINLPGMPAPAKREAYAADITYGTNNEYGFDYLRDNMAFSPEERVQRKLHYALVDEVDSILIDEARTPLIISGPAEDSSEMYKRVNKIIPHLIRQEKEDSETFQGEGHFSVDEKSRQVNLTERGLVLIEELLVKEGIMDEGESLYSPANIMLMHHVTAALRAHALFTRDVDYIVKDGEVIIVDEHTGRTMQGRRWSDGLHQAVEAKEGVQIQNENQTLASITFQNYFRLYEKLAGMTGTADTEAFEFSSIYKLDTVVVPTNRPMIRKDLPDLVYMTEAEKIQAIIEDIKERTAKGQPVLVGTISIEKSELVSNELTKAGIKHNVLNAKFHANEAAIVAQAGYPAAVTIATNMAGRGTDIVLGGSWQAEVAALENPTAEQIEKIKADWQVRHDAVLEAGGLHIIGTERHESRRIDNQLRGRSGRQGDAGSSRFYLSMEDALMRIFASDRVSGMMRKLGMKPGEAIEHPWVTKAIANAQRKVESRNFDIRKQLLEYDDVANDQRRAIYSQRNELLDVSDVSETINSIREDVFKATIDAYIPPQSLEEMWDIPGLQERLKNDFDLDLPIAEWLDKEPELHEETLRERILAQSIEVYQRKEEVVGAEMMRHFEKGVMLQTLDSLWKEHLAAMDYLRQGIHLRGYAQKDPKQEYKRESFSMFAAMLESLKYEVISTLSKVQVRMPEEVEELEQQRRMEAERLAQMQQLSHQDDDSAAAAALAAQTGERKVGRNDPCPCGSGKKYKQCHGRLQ
Chain of Sialic acid-binding Ig-like lectin 9 (Homo sapiens) (Q9Y336 whole entry): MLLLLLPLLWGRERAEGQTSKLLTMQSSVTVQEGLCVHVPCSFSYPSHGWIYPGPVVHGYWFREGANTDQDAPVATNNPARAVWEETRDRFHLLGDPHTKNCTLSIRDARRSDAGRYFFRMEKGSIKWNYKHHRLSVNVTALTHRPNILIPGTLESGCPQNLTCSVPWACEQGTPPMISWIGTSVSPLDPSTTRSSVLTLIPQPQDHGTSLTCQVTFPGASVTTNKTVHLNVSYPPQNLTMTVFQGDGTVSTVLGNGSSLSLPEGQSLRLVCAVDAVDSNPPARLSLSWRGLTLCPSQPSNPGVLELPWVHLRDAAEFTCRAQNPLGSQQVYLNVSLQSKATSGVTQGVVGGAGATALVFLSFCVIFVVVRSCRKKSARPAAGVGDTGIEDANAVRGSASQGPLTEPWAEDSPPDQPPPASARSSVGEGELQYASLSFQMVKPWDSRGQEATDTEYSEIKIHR

Structure (SMILES) | Percent Effect [1] | Percent Effect [2] | Percent Effect [3] | Percent Effect [4] | Percent Effect [5] | Percent Effect [6] | Percent Effect [7] | Percent Effect [8] | Percent Effect [9] | Percent Effect [10] | Percent Effect [11]
N#Cc1ccc(C2CC(=O)Nc3c2cnn3C2CCCC2)cc1 (stereo unspecified) | -3.53% | 13.3% | 0.53% | 17.4% | 4.77% | 19.3% | 3.66% | 6.86% | 1.64% | 8.64% | -14.9%
Cc1nc2ccccc2c(=O)n1CCC(=O)N1CCNC(=O)C1 | -4.53% | 10.5% | 6.29% | 11.3% | 0.94% | 0% | 3.51% | 2.72% | 4.41% | 9.76% | -6.93%
O=C(Nc1cc(C(F)(F)F)c[nH]c1=O)N1CCCSCC1 | -5.05% | 7.79% | 1.88% | 4.65% | -3.37% | 2.85% | 6.08% | 20.5% | 6.8% | 12.2% | -1.96%
CCn1c(C(=O)N2CCN(C(=O)NC(C)C)CC2)cc2ccccc21 | -9.42% | 2.6% | 5.86% | -4.68% | -3.37% | 0.356% | 6.93% | 14.7% | 0% | 0% | -7.12%
Cc1nc(C2CCCN(C(=O)c3scnc3C)C2)no1 (stereo unspecified) | -3.05% | 6.94% | -13.5% | 8.6% | 4.76% | 1.77% | 14.2% | -0.897% | -1.05% | 2.56% | -2.17%
CCCOc1ccc(NC(=O)NCCC(=O)N(C)C)cc1Cl | -2.86% | 13.7% | -18.2% | 4.95% | 4.5% | 0.909% | 19% | 12.8% | 4.3% | 12.5% | -6.34%
CN(Cc1ccc(F)cc1)C(=O)CN1CCOC(Cn2cncn2)C1 (stereo unspecified) | 0.893% | 17.7% | -2.68% | -5.85% | -7.65% | -1.52% | 17.6% | 36% | 1.48% | 3.8% | -4.1%
CN(C(=O)CCNC(=O)NC1CCCCC1)c1ccccc1 | -3.57% | 21.1% | -2.45% | -10.2% | 3.21% | -1.18% | 14.3% | 8.02% | 3.19% | 13% | -0.404%
Cc1cccc(N2Cc3nc(=O)[nH]n3C2=O)c1 | 1.1% | 4% | 3.29% | -0.713% | -4.52% | -9.33% | 19.6% | -0.119% | 5.29% | 5.13% | -4.23%
Oc1nc(N2CCOCC2)nc2c1CCN(Cc1cccnc1)CC2 | -4.93% | 6.76% | 7.05% | 1.25% | -1.98% | -3.48% | 5.15% | 3.87% | 4.3% | 11.7% | -8.38%
O=C(c1cnccn1)N1C[C@@H]2CC[C@H](C1)N(C(=O)Cc1ccsc1)C2 | -5.86% | 2.6% | 5.34% | 4.9% | -4.82% | -16.6% | 9.32% | 8.73% | 5.38% | 3.7% | -0.624%
